The results in this text go back to PubChem BioAssay AID540296 (Southern Research Specialized Biocontainment Screening …, 2011).

A short description of this experiment: MDCK cell cytotoxicity, dose response, cytotoxicity control (AID 540296). Conditions: MDCK cells cytotoxicity; series mostly up to 40 µM.

Potency and affinity values are given separately. Activity calls are given as the source filed them. Where a call stands in place of a potency, no number is given. The rule behind the calls is not given here.

Take `CN(C)c1cccc2c(C=C(C#N)C#N)ccc(N(C)C)c12`: the call was inactive.
In the case of `Cc1ccc(N2C(=O)C(CC(=O)Nc3cccc(F)c3)N(C3CC3)C2=O)cc1` (configuration not stated) it was “inactive”.
